Results as given in PubChem BioAssay (NCATS).
Values joined by “and” are separate entries in the source; they are usually repeats but may differ in a detail not shown here. Equal entries are not always repeated. Records with an inconclusive call do not appear. Where a call stands in place of a potency, no number is given. Active and inactive are the calls of the source. Calls come from the whole dose curve; as a rule, active = well fitted curve in the direction sought with a large enough effect; inconclusive = small, poorly fitted or top-dose-only effect, or another doubt; inactive = no such curve, though single readings can be large; an effect the other way counts as inactive or inconclusive.

Key:
[1] = system: Zika virus NS2B-NS3 protease; assay: Primary screen GU AMC qHTS for Zika virus inhibitors (AID 1347154); note: nearly all actives have a fitted effect of over 70% in size; note: potency is the fitted concentration of half-maximal effect
Procedure, shortened: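 Unlinked Zika NS2B hydrophilic domain–NS3 protease complex at 25 nM in 10 mM Tris-HCl pH 8.0, 0.01% Tween 20, with an AMC peptide substrate. Fluorescence change (340/450 nm) over 15 min at room temperature, normalized to controls, fitted to 4-parameter Hill.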

[2] = qHTS to identify inhibitors of the type 1 interferon - major histocompatibility complex class I in skeletal muscle: primary screen against the NCATS Pharmaceutical Collection (AID 1347407);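 note: luminescence of HiBiT knocked into endogenous HLA-B as interferon-induced MHC class I level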; note: potency is the fitted concentration of half-maximal effect
Procedure, shortened: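 Cells were seeded with 4 ng/ml IFN-beta, incubated 1 h, then dosed with compounds over eight 1:5 steps up to 46 uM final. After 24 h at 37 C, HiBiT lytic reagent was added and luminescence read after 10 min lysis in the dark.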

[3] = qHTS to identify inhibitors of the type 1 interferon - major histocompatibility complex class I in skeletal muscle: primary screen against the NCATS Mechanism Interrogation Plate v5.0 (MIPE) Libary (AID 1347411); note: nearly all actives have a fitted effect of over 65% in size; note: potency is the fitted concentration of half-maximal effect
Procedure, shortened: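 Luminescence from CRISPR HiBit-tagged endogenous HLA-B in human myoblasts reported MHC class I level after 24 h of IFN-beta (4 ng/ml) plus compound. Compounds ran as 11-point 1:3 series, top 46 uM final.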

[4] = molecular target: Protein phosphatase 1D (Homo sapiens) (UniProt O15297); assay: RapidFire Mass Spectrometry qHTS Assay for Modulators of WT P53-Induced Phosphatase 1 (WIP1) (AID 1347424); note: series mostly up to about 63 µM
Sequence of Protein phosphatase 1D (Homo sapiens) (O15297 whole entry, looked up): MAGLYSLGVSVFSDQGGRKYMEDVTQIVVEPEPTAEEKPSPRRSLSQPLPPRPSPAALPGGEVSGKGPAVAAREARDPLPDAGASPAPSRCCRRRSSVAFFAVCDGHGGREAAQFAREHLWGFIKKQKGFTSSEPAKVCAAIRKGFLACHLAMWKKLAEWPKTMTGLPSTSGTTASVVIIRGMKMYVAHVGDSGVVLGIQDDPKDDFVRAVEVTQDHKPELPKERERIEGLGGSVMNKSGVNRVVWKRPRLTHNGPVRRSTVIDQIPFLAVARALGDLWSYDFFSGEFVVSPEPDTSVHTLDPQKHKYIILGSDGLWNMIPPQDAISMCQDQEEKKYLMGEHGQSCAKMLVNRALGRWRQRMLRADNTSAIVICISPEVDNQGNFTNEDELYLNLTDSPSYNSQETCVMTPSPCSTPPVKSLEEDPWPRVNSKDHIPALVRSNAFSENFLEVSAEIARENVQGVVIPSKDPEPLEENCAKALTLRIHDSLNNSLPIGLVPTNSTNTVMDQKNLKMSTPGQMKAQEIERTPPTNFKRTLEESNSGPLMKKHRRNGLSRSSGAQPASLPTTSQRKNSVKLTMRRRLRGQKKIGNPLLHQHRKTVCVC
Procedure, shortened: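 RapidFire MS readout of dephosphorylated VEPPL-S-QETFS product, with 1 uM isotope-labelled peptide standard. Reaction: 10 nM WIP1, 2 uM phosphopeptide substrate, 5 min, room temperature, after 1 h compound preincubation; stopped with 0.5% formic acid.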

SMILES	Potency [1]	Potency [2]	Potency [3]	outcome [4]
CCCCOc1ccc(CC(=O)NO)cc1	inactive	inactive	inactive	inactive
O=C(O)c1cc(=O)[nH]c(=O)[nH]1	inactive	inactive	inactive	inactive
CCC(C)(C)c1ccc(CC(C)CN2C[C@@H](C)O[C@@H](C)C2)cc1 (stereo partly specified)	inactive	inactive	inactive	inactive
NC(N)=NC(N)=NCCc1ccccc1	inactive	inactive	inactive	inactive
CC(C)C1CCC(C(=O)N[C@H](Cc2ccccc2)C(=O)O)CC1 (stereo partly specified)	inactive	inactive	inactive	inactive
CCN[C@H]1C[C@H](C)S(=O)(=O)c2sc(S(N)(=O)=O)cc21	inactive	inactive	inactive	inactive
OC(Cn1cncn1)(Cn1cncn1)c1ccc(F)cc1F	inactive	inactive	inactive	–
NNC(=O)c1ccncc1	inactive	inactive	inactive	inactive
COCCCOc1cc(C[C@@H](C[C@H](N)[C@@H](O)C[C@H](C(=O)NCC(C)(C)C(N)=O)C(C)C)C(C)C)ccc1OC	inactive	inactive	inactive	inactive
C[C@]12C=CC(=O)C=C1CC[C@@H]1[C@@H]2C(=O)C[C@@]2(C)[C@H]1CC[C@]2(O)C(=O)CO	inactive	inactive	inactive	inactive
CCCN[C@H]1CCc2nc(N)sc2C1	inactive	inactive	inactive	inactive
COc1ccc(C(=O)CC(=O)c2ccc(C(C)(C)C)cc2)cc1	inactive	inactive	inactive	inactive
C#CCN[C@@H]1CCc2ccccc21	inactive	inactive	inactive	inactive
CC(N)C12CC3CC(CC(C3)C1)C2 (stereo unspecified)	inactive	inactive	inactive	inactive
CCOC(=O)[C@H](CCc1ccccc1)N[C@H]1CS[C@H](c2cccs2)CN(CC(=O)O)C1=O	inactive	inactive	inactive	inactive
COC(c1ccccc1)(c1ccccc1)[C@H](Oc1nc(C)cc(C)n1)C(=O)O	inactive	inactive	inactive	inactive
CNNCc1ccc(C(=O)NC(C)C)cc1	inactive	inactive	inactive	inactive
C[C@@H]1CN(c2c(F)c(N)c3c(=O)c(C(=O)O)cn(C4CC4)c3c2F)C[C@H](C)N1	inactive	inactive	inactive	inactive
CCCCCCNC(=O)n1cc(F)c(=O)[nH]c1=O	inactive	inactive	inactive	inactive
Oc1c(Cl)cc(Cl)c2cccnc12	inactive	inactive	23.4 µM (active)	–
Cc1oc(=O)oc1CN1CCN(c2cc3c(cc2F)c(=O)c(C(=O)O)c2n3C(C)S2)CC1 (stereo unspecified)	inactive	inactive	inactive	inactive
CCOCC(O)COc1ccc(NC(=O)CC[S+](C)C)cc1 (stereo unspecified)	inactive	inactive	inactive	inactive

SMILES	Potency [1]	Potency [2]	Potency [3]	outcome [4]
CCOC(=O)c1ccc(C#Cc2ccc3c(c2)C(C)(C)CCS3)nc1	31.6 µM (active) and 21.5 µM (active)	inactive	inactive	inactive
CCC(=O)O[C@]1(C(=O)CCl)[C@@H](C)C[C@H]2[C@@H]3CCC4=CC(=O)C=C[C@]4(C)[C@@]3(F)[C@@H](O)C[C@@]21C	inactive	inactive	inactive	inactive
Cn1nnc2c(C(N)=O)ncn2c1=O	inactive	inactive	inactive	inactive
O=NN(CCCl)C(=O)NC1CCCCC1	inactive	inactive	inactive	–
O=c1oc2c(O)c(O)cc3c(=O)oc4c(O)c(O)cc1c4c23	496 nM (active) and 1.92 µM (active)	inactive	inactive	inactive
CCCc1cc(C(N)=S)ccn1	inactive	inactive	inactive	inactive
CC(=O)[C@H]1CC[C@H]2[C@@H]3CC=C4C[C@@H](O)CC[C@]4(C)[C@H]3CC[C@]12C	inactive	inactive	inactive	inactive
Cc1nnc(NS(=O)(=O)c2ccc(N)cc2)s1	inactive	inactive	inactive	–
CN(CCOc1ccc(CC2SC(=O)NC2=O)cc1)c1ccccn1 (stereo unspecified)	inactive	inactive	inactive	inactive
Nc1[nH]c(=O)ncc1F	inactive	inactive	inactive	inactive
CCCOc1ccc(C(=O)OCCN(CC)CC)cc1N	inactive	inactive	inactive	inactive
O=C(O)CSCC(=O)NC1CCSC1=O (stereo unspecified)	inactive	inactive	inactive	inactive
CCOc1cc(N)c(Cl)cc1C(=O)NCC1CN(Cc2ccc(F)cc2)CCO1 (stereo unspecified)	inactive	inactive	inactive	inactive
COc1cccc(N(C)C(=S)Oc2ccc3c(c2)CCCC3)n1	inactive	inactive	–	inactive
CCC(=O)O[C@]1(C(=O)SCF)[C@H](C)C[C@H]2[C@@H]3C[C@H](F)C4=CC(=O)C=C[C@]4(C)[C@@]3(F)[C@@H](O)C[C@@]21C	inactive	–	inactive	inactive
CNCC[C@H](Oc1cccc2ccccc12)c1cccs1	inactive	–	–	inactive
O=c1cc(O)c(Cl)c[nH]1	inactive	inactive	inactive	inactive
Cc1c(-c2ccc(O)cc2)n(Cc2ccc(OCCN3CCCCCC3)cc2)c2ccc(O)cc12	inactive	–	–	inactive
CS(=O)(=O)c1ccc([C@@H](O)[C@@H](CO)NC(=O)C(Cl)Cl)cc1	inactive	inactive	–	inactive
CC(=O)CC(c1ccccc1)c1c(O)c2ccccc2oc1=O (stereo unspecified)	inactive	–	13.1 µM (active)	inactive
Cc1cccc(Nc2ccncc2S(=O)(=O)NC(=O)NC(C)C)c1	inactive	–	–	inactive
C[C@@H](NCCCc1cccc(C(F)(F)F)c1)c1cccc2ccccc12	inactive	26.4 µM (active)	–	inactive
